Sampled rows, rich in hits. Any-hit rate of the full collection: about 21%.
Cycloheximide cs – affects cycloheximide protein synthesis inhibition readout, counter-screen | cell reporter, cycloheximide protein synthesis inhibition counterscreen | max response, % | hit rate 12% among 300,000; in the data active = max response mostly above about 13%, no sharp cut-off; inactive = mostly below about 14%; note: read at 38.3 µM for the half of the compounds with a filed dose; 0% is about no effect
Pf growth 96h – P. falciparum growth inhibition at 96 hours; AID 504834; P. falciparum luciferase reporter growth, 96 h; Potency, µM (titrated, usually from 28.7 µM), for the others: top-dose activity change, negative = inhibition, usual class: inhibitors; hit rate 6.9% among 320,000; note: potency is the fitted concentration of half-maximal effect; % is set by controls: 0 for no effect and ±100 for the full control effect
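P. falciparum expressing integrated firefly luciferase, in erythrocytes at 2% hematocrit, 0.05% parasitemia, incubated with compounds 96 h at 37 C, 5% CO2. Growth inhibition read as loss of luminescence; two-generation exposure targets delayed-death apicoplast inhibitors.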
Pf growth 48h – inhibits P. falciparum growth in the first generation, 48 h. hit rate 5.9% among 310,000. Potency, µM (doses to about 28.7 µM), without a hit: at the top dose activity change, negative = inhibition, hits mostly inhibitors. AID 504832. P. falciparum luciferase growth in erythrocytes, 48 h; note: potency is the fitted concentration of half-maximal effect; % is set by controls: 0 for no effect and ±100 for the full control effect
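Luminescence readout; reporter = integrated firefly luciferase in P. falciparum. RBC culture at 2% hematocrit, 0.1% parasitemia final, 37 C/5% CO2; decreased signal taken as growth inhibition.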
HCMV antiviral – human cytomegalovirus inhibition; HFF cells, HCMV-luciferase reporter, 72 h; stronger effect = lower value; activity change, negative = inhibition, % at 57.5 µM; hit rate 4.5% among 410,000; AID 1259415; in the data active = activity change below about -60%; inconclusive = no clear call, values can overlap the other calls; inactive = above about -39%; note: % is set by controls: 0 for no effect and ±100 for the full control effect
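Cell-based, HFFs, 1000 cells/well, 16 h 37C; cpds in DMSO + HCMV-luc, MOI 1 PFU/cell; 72 h 37C; OneGlo luminescence after 5 min RT; norm. to buffer vs Salinomycin 10uM.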
Shiga toxin inh – inhibitors of Shiga toxin in Vero cells; hit rate 9.2% among 290,000; Vero cells, Shiga toxin protein synthesis inhibition reporter; AID 2315; inhibition, % at 38.7 µM; in the data active = inhibition mostly above about 28%, no sharp cut-off; inactive = mostly below about 43%; note: 0% is about no effect
HCV inh – HCV inhibition; Huh7.5.1 HCVcc-Cre infection, luciferase reporter, 44 h; AID 651820; hit rate 3.4% among 340,000; Potency, µM (doses to about 41.8 µM), without a hit: top-dose activity change, negative = inhibition, most hits filed as inhibitors; note: potency is the fitted concentration of half-maximal effect; % is set by controls: 0 for no effect and ±100 for the full control effect
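Infectious HCV cell culture screen: compound-treated cells (1,000/well, pre-plated 4 h) are infected with HCVcc-Cre at roughly 0.5 moi and grown 44 h. Infection is quantified by luciferase signal after 15 min substrate incubation at room temperature.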
* hit, by the source's call; i = inactive; ? = inconclusive; · = not tested or not shown; [ ] = dose if it differs, or a comment. Unless noted, calls come from the whole dose curve; as a rule, active = well fitted inhibition curve with a large enough effect; inconclusive = small, poorly fitted or top-dose-only effect, or another doubt; inactive = no such curve, though single readings can be large or run the other way.

SMILES | Cycloheximide cs | Pf growth 96h | Pf growth 48h | HCMV antiviral | Shiga toxin inh | HCV inh
CCOC(=O)c1sc(NC(=O)c2ccco2)nc1C | 16.5 | ? | 41.0% | 64.6 | 12.0 | ?
Cc1ccc(C(=O)NCc2ccccn2)cc1S(=O)(=O)N1CCCCC1 | -1.4 | -2.1% | ? | · | 15.5 | 8.0%
COc1cc(N(C(=O)Cc2cccs2)C(C(=O)NC2CCCCC2)c2cccc(OC)c2OC)ccc1-n1cnnn1 (stereo not drawn) | -0.8 | -25.4% | 10.4µM* | -36.7 | -15.4 | -8.5%
CC1=C(C(=O)OCc2ccccc2)C(c2ccc(Cl)cc2)NC(=O)N1CCCCCC(=O)O (stereo not drawn) | -3.6 | 11.7µM* | ? | 12.3 | -21.6 | ?
CCc1ccc(CNC(=O)CCCn2ccc3cc(S(=O)(=O)N4CCCC4)ccc32)cc1 | · | · | · | -88.6* | · | ·
CCOc1cc(/C=C\[N+](=O)[O-])ccc1OCC(=O)N1CCOCC1 | -1.8 | ? | ? | -92.4* | -7.2 | ?
CC(NC(=O)CCl)c1ccc(Cl)c(Cl)c1 (stereo not drawn) | 0.8 | 3.7µM* | · | 20.0 | -1.7 | ?
C[N+]1(C)CCC(=C(c2ccccc2)c2ccccc2)CC1 | · | 5.86µM* | 4.15µM* | -2.3 | · | -16.1%
COc1ccc(/C=N/Nc2nc(Nc3ccccc3)nc(N3CCCC3)n2)cc1[N+](=O)[O-] | -1.0 | -5.6% | 2.08µM* | ? | -17.4 | ?
CCOc1ccccc1NC(=O)C(=O)N/N=C/c1cc(Br)ccc1O | -6.0 | -25.6% | 2.33µM* | -100.9* | 8.5 | 6.31µM*
COC(=O)C1=C[C@@H](C(=O)OC)[C@@H]2C3=C(C(=O)[C@]2(C)NC(=O)c2ccccc2)[C@H](C)[C@@H]2C(=O)NC(=O)[C@@H]2[C@@H]3C1 | -5.3 | · | · | · | -10.4 | ·
O=C(/C=C/Nc1ccccc1F)c1cccs1 | 44.8* | ? | 148.3% | 74.1 | 29.8* | 8.6%
Cn1c2ccccc2c(=O)c2cc(C#Cc3ccsc3)ccc21 | 9.3* | ? | -12.6% | 61.5 | 16.7 | 10.1%
Cc1ccc(NC(=O)N2CCc3ccccc3C2)c(C)c1 | 42.1* | -18.0% | -6.0% | 59.8 | 64.9* | 1.8%
CC(=Nc1ccccc1N)c1c(O)n(C)c(=O)n(C)c1=O | 23.6* | ? | 123.1% | 47.0 | 71.5* | 1.7%
Cc1ccc(S(=O)(=O)N2CCN(S(C)(=O)=O)C2)cc1 | 0.5 | 13.1µM* | 7.2% | 29.8 | -9.3 | 7.4%
CCN1CCN(C(=O)c2ccc3c(c2)N(Cc2cccc(F)c2)C(=O)c2ccccc2S3)CC1 | · | · | · | -3.0 | · | ·
C=CCN(c1ccccc1)S(=O)(=O)c1cccc(C(=O)OCC(=O)NCCOC)c1 | -3.4 | 24.2% | 108.3% | -19.1 | -9.0 | 6.3%
CCCc1cc(=O)oc2cc(C)cc(OCC(=O)NC3CC3)c12 | -5.7 | 2.08µM* | 1.65µM* | -22.4 | -4.2 | -9.7%
CN(C)c1ccc(S(=O)(=O)N2CCC(Cc3ccccc3)CC2)cn1 | · | · | · | -17.8 | · | ?
Cc1ccc(CNC(=O)C2COc3ccccc3O2)cc1 (stereo not drawn) | 26.0* | 34.7% | 25.6% | ? | 35.3 | 14.9%
COC(=O)c1ccc(NC(=O)CCn2c(=O)oc3ccccc32)cc1 | 28.7* | · | -6.8% | 55.3 | 40.4* | -9.8%
CCCn1c(CN2CCN(C(C)=O)CC2)nc2cc(S(=O)(=O)N(C)C)ccc21 | 9.6 | -0.2% | 6.7% | 6.6 | 16.9 | ?
Clc1ccccc1CN(Cc1ccco1)Cc1nnnn1C1CCCC1 | -1.5 | 11.7% | 7.38µM* | 10.2 | 12.2 | 10µM*
COc1cc2cc(OC(C)=O)c3cc4c(cc3c2c(OC)c1OC)OCO4 | · | · | · | 14.5 | · | ·
SMILES | Cycloheximide cs | Pf growth 96h | Pf growth 48h | HCMV antiviral | Shiga toxin inh | HCV inh
Nc1ccc(C(=O)NCCCCCCNC(=O)c2ccc(N)cc2)cc1 | 7.0 | ? | -1.1%[0.00184 µM] | -6.1 | -4.5 | 11.9%
COc1ccc(CNS(=O)(=O)c2c(C)[nH]c(C)c2C(=O)N2CCCCC2)cc1 | 2.0 | 14.3% | -0.8% | 0.3 | 23.8 | -6.4%
Cc1ccc(-c2nnc(N3CCOCC3)c3ccccc23)cc1S(=O)(=O)NCC1CCCO1 (stereo not drawn) | 8.1 | -21.9% | 8.28µM* | -94.6* | 20.3 | -5.9%
Cc1nc2nc(-c3ccc(Cl)cc3)cn2nc1C | 38.5* | · | 233.8% | 60.6 | 92.7* | 0.1%
O=C(Cn1c(=O)n(-c2ccccc2)c(=O)c2c3c(sc21)CCCC3)Nc1cccc(F)c1 | · | · | · | -1.8 | · | ·
O=C(CSc1nccn1-c1ccc(F)cc1)Nc1ccc(OC(F)(F)F)cc1 | · | · | · | -68.3* | · | ·
N#CCCN(C(=O)COC(=O)C1CCN(S(=O)(=O)c2cccs2)CC1)c1ccccc1 | -2.1 | -4.4% | -5.6% | 46.9 | 17.8 | -12.7%
COc1ccc(C2(c3ccc(OC)cc3)NC(=O)N(CC(=O)NC3CCCC3)C2=O)cc1 | · | 13.9% | 5.9% | -1.1 | · | 2.3%
COc1ccc(/C(N)=N/OC(=O)c2cccc([N+](=O)[O-])c2)cc1 | 0.8 | ? | · | 19.9 | 25.9 | 10.1%
C=CCCC1CN(Cc2ccc(OC)cc2)S(=O)(=O)c2c(NCc3cc(OC)c(OC)c(OC)c3)cccc2O1 (stereo not drawn) | · | · | · | -18.9 | · | ·
CCc1cc(=O)oc2cc(C)cc(OCC(=O)NC(Cc3c[nH]c4ccc(O)cc34)C(=O)O)c12 (stereo not drawn) | -1.2 | -25.2% | -9.2% | 6.2 | -7.3 | -0.7%
COc1ccc(-c2cn[nH]c2-c2ccc(O)cc2O)cc1OC | 5.1 | 9.28µM* | ? | 33.7 | -10.0 | -23.1%
COc1ccc(Cn2c(C3CCCCC3)nc3c(c(=O)c4ccccc4n3C)c2=O)cc1 | 2.1 | 2.33µM* | 3.29µM* | · | 20.9 | ?
CC1CCCCC1NCc1cccc([N+](=O)[O-])c1 (stereo not drawn) | 12.0 | 24.7% | -3.2% | -12.8 | 41.7* | 25.7%
Cc1ccc(N2C(=O)CC(N(CCc3ccccc3)C(=S)Nc3ccc(N(C)C)cc3)C2=O)cc1 (stereo not drawn) | -3.0 | ? | 11.7µM* | -6.5 | 19.4 | 2.6%
CCc1nn2c(=O)cc(COC(=O)COc3ccc(OC)cc3)nc2s1 | · | · | · | 9.0 | · | ·
CC(C)c1cccc(C(C)C)c1NC(=S)Nc1cccc(Cl)c1 | -2.2 | ? | ? | 5.8 | -6.8 | -3.5%
COc1ccc(NS(=O)(=O)c2cc(NC(=O)c3ccncc3)ccc2N2CCOCC2)cc1 | -4.6 | ? | ? | -27.3 | -9.4 | -0.1%
Cc1ccc(C)c(NC(=S)NC(NC(=O)OCc2ccccc2)C(Cl)(Cl)Cl)c1 (stereo not drawn) | -1.5 | 9.28µM* | ? | -23.8 | -6.2 | ?
Cc1ccc(S(=O)(=O)CCSc2ccc(C(F)(F)F)cn2)cc1 | -1.3 | ? | -0.3% | 27.3 | 5.8 | 1.6%
CN1CCN(C(c2ccccc2Cl)c2sc3nc(-c4ccco4)nn3c2O)CC1 (stereo not drawn) | · | · | · | 18.1 | · | ·
Cc1c(/C=C(\C#N)C(=O)Nc2cccc(Cl)c2)c2ccccc2n1Cc1ccccc1 | · | · | · | -11.8 | · | ·
CC(C)(C)c1cc(C(c2cccnc2)N2CCN(CCO)CC2)cc(C(C)(C)C)c1O (stereo not drawn) | -7.2 | -14.6% | · | -102.2* | -22.8 | 10µM*
